# Source: PubChem (National Center for Advancing Translational Sciences (NCATS))
# NPC1 prom act – activates the NPC1 promoter | Huh7 NPC1 promoter luciferase reporter, 24 h | Potency, µM (highest dose often 9.22 µM), for the others: at the highest dose activation, usual class: activators | 320,000 tested, 2.4% active; further: % of control where 0% means no effect; nearly all actives have a fitted effect of over 60% in size
#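 NPC1 promoter–luciferase Huh7 cells; 24 h compound; luminescence.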
# SMN2 splice up – increases expression of the SMN2 splice variant | HEK293 SMN2-luciferase splicing reporter, luminescence, 30-36 h | Potency, µM (highest dose often 46.1 µM), for the others: at the top dose activity change, positive = activation, actives largely listed as activators | 210,000 tested, 2.8% active | AID 1458; further: % of control where 0% means no effect; nearly all actives have a fitted effect of over 55% in size
#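 HEK293 cells carry an SMN2 minigene-luciferase reporter in which exon 7 inclusion puts luciferase in frame. Cells were seeded at 2000 cells/well, attached for 10-12 hours, then exposed to compounds for 30-36 hours at 37C before ONE-Glo luminescence.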
# Rab9 promoter act – Rab9 promoter activation; Huh7 Rab9 promoter-luciferase reporter, luminescence, 24 h; 320,000 tested, 2.8% active; Potency, µM (top dose mostly 9.22 µM), inactives show top-dose activation, negative = inhibition, actives largely listed as activators; further: % of control where 0% means no effect; nearly all actives have a fitted effect of over 60% in size
#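 Huh7 cells stably carrying Rab9 promoter–luciferase reporter, plated 1500 cells/well, compound added after 2 h and incubated 24 h at 37 °C; luciferase luminescence then read after 10 min with detection reagent.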
# ELG1 genotoxic – inducers of genotoxicity in HEK293T ELG1-luciferase cells; HEK293T ELG1-luciferase reporter, luminescence, 16 h; Potency, µM (series often up to 46 µM), without a hit: top-dose activity change, positive = activation, usual class: activators; 330,000 tested, 1.3% active; AID 504466; further: % of control where 0% means no effect; nearly all actives have a fitted effect of over 60% in size
#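 HEK293T cells expressing luciferase-tagged ELG1 were treated with compound or DMSO for 16 hr at 37°C. Luciferase activity was then read after 30 min with ONE-Glo at room temperature; rising signal flags genetic stress.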
# FLuc counter – inhibits or activates purified firefly luciferase, miR-21 counter-screen; 360,000 tested, 6.9% active; AID 588342; purified FLuc, Km substrates, luminescence inhibition; Potency, µM (doses to about 57.5 µM), for inactives: at the top dose activity change, negative = inhibition, usual class: inhibitors; P08659;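 further: plate controls were vehicle for no effect and reference inhibitor for full effect; nearly all actives have a fitted effect of over 55% in size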
# Target sequence (P08659 whole entry, looked up): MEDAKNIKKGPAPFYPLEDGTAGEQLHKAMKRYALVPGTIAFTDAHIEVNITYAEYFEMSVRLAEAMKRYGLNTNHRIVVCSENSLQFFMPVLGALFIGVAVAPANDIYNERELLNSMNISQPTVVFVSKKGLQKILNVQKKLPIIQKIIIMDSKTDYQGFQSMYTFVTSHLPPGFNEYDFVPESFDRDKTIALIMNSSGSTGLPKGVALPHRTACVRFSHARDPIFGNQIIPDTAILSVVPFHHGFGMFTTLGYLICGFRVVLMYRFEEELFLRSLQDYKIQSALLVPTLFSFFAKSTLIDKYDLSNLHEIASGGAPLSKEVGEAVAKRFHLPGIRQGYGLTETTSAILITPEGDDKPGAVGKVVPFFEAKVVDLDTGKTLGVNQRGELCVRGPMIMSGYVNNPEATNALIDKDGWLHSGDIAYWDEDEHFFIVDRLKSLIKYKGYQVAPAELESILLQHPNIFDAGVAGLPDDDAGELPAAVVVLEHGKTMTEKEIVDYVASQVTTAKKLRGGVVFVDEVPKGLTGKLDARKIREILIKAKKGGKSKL
#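 Purified P. pyralis luciferase, 10 nM final, with Km-level 10 uM D-luciferin and 10 uM ATP in 50 mM Tris acetate pH 7.5, 10 mM Mg acetate, 0.01% Tween-20, 0.05% BSA; 6-point qHTS titration about 60 µM downward; luminescence read.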
# ELG1 DNA repair – ELG1-dependent DNA repair inhibition; HEK293T ELG1-luciferase reporter, luminescence, 16 h; DNA damage induced by 5-fluorouridine; Potency, µM (doses to about 46.1 µM), without a hit: at the top dose activity change, negative = inhibition, hits mostly inhibitors; 330,000 tested, 2.3% active; AID 504467; further: on the % scale 0 is the no-effect control and ±100 the full control effect; nearly all actives have a fitted effect of over 55% in size
#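 Cells (2,000 per well) received 5-fluorouridine plus test compound or DMSO and were incubated 16 hr at 37 °C, 5% CO2. Luciferase activity was read by luminescence 30 min after ONE-Glo addition; signal suppression marked inhibition of damage-induced ELG1 function.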
# * = called active by the depositor; ? = inconclusive; / = no result given; [ ] = remark or other dose. Compounds with a hit are over-represented: about 9.2% of the library has one in this group of screens. The call rests on the fitted dose curve; in most records, active means well fitted curve in the direction sought with a large enough effect; inconclusive means small, poorly fitted or top-dose-only effect, or another doubt; inactive means no such curve, though single readings can be large; an effect the other way counts as inactive or inconclusive. Potency means the concentration at half of the fitted maximal effect.
SMILES,NPC1 prom act,SMN2 splice up,Rab9 promoter act,ELG1 genotoxic,FLuc counter,ELG1 DNA repair
O=C1NN(c2ccccc2)C(=O)/C1=C\c1coc2ccc(O)cc2c1=O,-6%,/,-3%,2%,?,11%
CC(C)N=c1scc(-c2ccco2)n1/N=C/c1ccc(O)c(O)c1,3%,?,-19%,?,9.5µM*,?
CN(Cc1nc(Cc2cccc(C(F)(F)F)c2)no1)C1CC(C)(C)NC(C)(C)C1,0%,/,-10%,2%,1%,6%
Cc1ccc(S(=O)(=O)CCC(=O)Nc2ccc3nc(C)sc3c2)cc1,-4%,-23%,-4%,-1%,5%,-1%
Fc1ccc2[nH]c3c(N4CCN(c5ccccc5)CC4)ncnc3c2c1,-10%,-68%,-25%,-40%,3%,7.3µM*
Cc1cc(NC(=O)c2ccccc2NS(=O)(=O)c2c(C)c(C)cc(C)c2C)no1,-3%,-3%,-9%,-8%,8%,-29%
Cc1c(Cl)cccc1-n1nc(C)c2c(C(=O)NCc3ccccc3)cc(C3CC3)nc21,/,/,/,/,8%,/
CCc1ccc(NC(=O)Nc2ccc3c(c2)CCC3)cc1,?,/,?,?,-5%,?
COc1ccc(NC(=S)NCc2cccs2)cc1,-1%,?,4%,-1%,?,-9%
COc1ccc(-n2nc(C(=O)NCC(=O)NCC3COc4ccccc4O3)c3ccccc3c2=O)cc1OC (centres undefined),-6%,-11%,1%,-14%,-6%,9.2µM*
COc1ccc2cc(-c3nc4ccc(C(=O)O)cc4[nH]3)c(=O)oc2c1,/,/,/,/,0.12µM*,/
Cc1cccc(-n2c(C)cc(C(=O)NC3CCCCC3)c2C)c1,?,?,3.5µM*,?,21µM*,?
O=C(c1ccc([N+](=O)[O-])cc1)N1CCN(c2ncc(Br)cn2)CC1,1%,/,3%,0%,-1%,1%
COc1ccc2c(c1)O[C@@H](c1cccc(C(F)(F)F)c1)[C@H](OC(=O)Nc1ccc(C)c(Br)c1)C2=O,/,1%,/,/,/,/
CC(=O)c1c(C)[nH]c(C2=NNC(=NC(C)(C)C)SC2)c1C,1.8µM*,13µM*,1.6µM*,15µM*,24µM*,?
COc1ccc(NC(=O)Nc2cccc3ccccc23)cc1OC,-2%,/,-1%,8%,-8%,2%
S=C(c1ccc(-c2ccccc2Cl)o1)N1CCOCC1,?,32µM*,?,13µM*,11µM*,?
NC(=O)c1cc(-c2ccccc2)sc1NC(=O)CN1CCCCC1,0%,-3%,-3%,-5%,19µM*,?
C[C@]12c3[nH]c4ccc(Cl)cc4c3CCN1C(=O)[C@@H](CC(=O)NCc1cccc(C(F)(F)F)c1)C[C@@H]2C(=O)N1CCOCC1,/,/,/,-10%,/,23µM*
CCn1nc(NC(C)=O)c2cc3cccc(C)c3nc21,-1%,/,0%,1%,-2%,-4%
Cc1ccsc1/C=N\NC(=O)c1ccc2c(c1)OCO2,1.4µM*,?,1.4µM*,?,3.8µM*,?
O=C(Nc1ccc(Cl)cc1)ON=C1CCCC1,16%,-5%[1.84 µM],3.5µM*,?,17µM*,?
c1ccc(COc2ccc(OCCCn3cncn3)cc2)cc1,1.6µM*,10µM*,2.5µM*,4.1µM*,4.3µM*,?
Cc1ccc(-c2cn3cccnc3n2)cc1NC(=O)c1c(-c2ccccc2Cl)noc1C,-22%,11%,9%,-2%,?,?
COc1cc(OC)cc(C(=O)N[C@H](C(=O)NCCc2c[nH]c3ccccc23)C(C)C)c1,-9%,13%,2%,-1%,4%,-15%
SMILES,NPC1 prom act,SMN2 splice up,Rab9 promoter act,ELG1 genotoxic,FLuc counter,ELG1 DNA repair
COc1ccc(OC)c(C(=O)NC(CC(N)=O)c2ccc(NC(C)C)c([N+](=O)[O-])c2)c1 (centres undefined),-3%,/,0%,10%,-2%,6%
CCc1ccc(NC(=O)c2cccc(N3CCCS3(=O)=O)c2)cc1,/,/,/,/,12µM*,/
O=C(O)c1ccc(NC(=O)c2ccc(Cl)cc2)c(NC(=O)c2ccc(Cl)cc2)c1,-1%,/,21%,2%,?,-3%
CCC(=O)Nc1ccc(NC(=O)c2cc3ccccc3o2)cc1,?,?,?,9%,?,?
COc1cccc(/C=N/NC(=S)Nc2cccc(C(=O)O)c2)c1O,-3%,16µM*,-6%,2%,0.19µM*,?
CCCCN(C(=O)CSc1nnc(Nc2ccccc2)s1)c1c(N)n(CCC)c(=O)[nH]c1=O,-1%,/,2%,1%,15µM*,-5%
O=C1NN(c2cccc(Br)c2)C(=O)/C1=C\c1ccccc1,2%,/,0%[1.84 µM],0%,?,8%
Fc1cccc(CSc2ccc(-c3ccco3)nn2)c1,?,?,?,?,12µM*,?
CCN(c1ccccc1)S(=O)(=O)c1ccc(Cl)c(NC(=O)CSc2nnc(C)s2)c1,-5%,2%,-4%,-13%,3%,-21%
COc1ccc(N2CCN(C(=O)c3cc4c(C)nc5ccccc5c4o3)CC2)cc1,-4%,/,-3%,-6%,-1%,?
NC(=O)C1CCN(c2nc(-c3ccccc3[N+](=O)[O-])cs2)CC1,/,/,/,/,-1%,/
CC(C)C(=O)Nc1nc2c(c(=O)[nH]1)CCCC2,-7%,-2%,-5%,0%,-2%,0%
COc1ccc(/C=N/Nc2nc3ccccc3o2)cc1O,?,?,?,0.92µM*,0.95µM*,?
Cc1[nH]c2ccccc2c1C=NNC(=O)c1cc(-c2cccnc2)nc2ccccc12,/,/,/,-9%,/,16µM*
COc1ccc(/C=C/C(=O)NC(=S)N2CCN(c3ccccn3)CC2)cc1OC,-4%,/,-3%,-4%,24µM*,-29%
COc1ccc(C=C(c2nc3ccccc3s2)c2nc3ccccc3s2)cc1O,0%,-50%,6%,?,11µM*,-22%
COc1ccc(NS(=O)(=O)c2ccc3oc(Nc4ccc5c(c4)OCCO5)nc3c2)cc1,1%,7%,13%,3%,19µM*,?
COc1ccc(OC)c(NC(=O)c2cn(C)c(=O)c3cc(OC)c(OC)cc23)c1,0%,?,-6%,-2%,-3%,21µM*
COc1cccc(C(=O)Nc2nc(-c3ccc4c(c3)OCO4)cs2)c1,4%,-18%,-4%,15%,17µM*,13%
